Experimental data taken from publication PMC4552634, “A New Set of Chemical Starting Points with Plasmodium falciparum Transmission-Blocking Potential for Antimalarial Drug Discovery” (PLoS ONE, 2015).
Like-named read-outs stand apart in the source and are kept apart here. Hit rate of the full screen: of about 13,000 compounds, about 3,200 (25%) showed an effect of 50% or more. Some of the results follow.

System: P. falciparum stage V gametocytes
Set-up: BacTiter-Glo ATP luminescence viability of purified stage V gametocytes in 384-well plates, per cent inhibition versus DMSO

SMILES | % Inhibition (48 h, 5 µM; inhibitor) | % Inhibition (48 h, 5 µM, inhibitor)
O=C(Nc1ccc(Cl)cc1)c1ccc(CN2CCCN(Cc3cccc(F)c3)CC2)cc1 [TCMDC-136404] | -18.08% | 
N#Cc1ccc(CN2CCCN(Cc3cccc(NC(=O)c4ccc(-c5ccccc5)cc4)c3)CC2)cc1 [TCMDC-141838] | 91.89% | 
Cc1ccc(CC(C)NC[C@H](O)c2cccc(Cl)c2)cc1 (stereo partly drawn) [TCMDC-131477] |  | 11.62%
CCOP(=O)(OCC)c1ccc(OC)c(-c2ccc[nH]2)c1 [TCMDC-139023] | 22.96% | 
COC(=O)/C=C/C(=O)N[C@@H]1CC[C@@]2(O)[C@H]3Cc4ccc(O)c5c4[C@@]2(CCN3CC2CC2)[C@H]1O5 [TCMDC-125875] | 50.91% | 
C#CCN1CCC2=C(C1)c1c(O)cc(C(C)CCCc3ccc(F)cc3)cc1OC2(C)C (stereo not drawn) [TCMDC-124277] | -40.47% | 
O=C(/C=C/c1ccc(Cl)c(Cl)c1)NCCCCCN1CCCN(C(=O)Nc2ccc(C(F)(F)F)cc2)CC1 [TCMDC-135757] | 8.096% | 
Cc1cc(C)c(CC(C)NCC(O)c2cccc(C(F)(F)F)c2)c(C)c1 (stereo not drawn) [TCMDC-131460] | -4.216% | 
C[C@@H](CC1CCCCC1)NCc1ccccc1O [TCMDC-140305] | 71.87% | 
CCN(CC)CCOC(=O)C(OC)(c1ccccc1)c1ccccc1 [TCMDC-131779] | 18.56% | 
Cc1ccc(CC(C)NCC(O)c2cccc(C(F)(F)F)c2)c(C)c1 (stereo not drawn) [TCMDC-131465] | -0.5645% | 
CSc1ccc(C[C@@H](C)NC[C@H](O)c2cccc(Cl)c2)cc1 [TCMDC-131507] | 10.96% | 
Cc1nc(C)c(-c2ccc(Oc3ccc(OC(F)(F)F)cc3)cc2)c(OC(=O)N(CCNC(C)C)C(C)C)c1Br [TCMDC-132417] | 109% | 
CNCCN(C)C(=O)Oc1c(Br)c(C)nc(C)c1-c1ccc(Oc2ccc(OC(F)(F)F)cc2)cc1 [TCMDC-137377] | 86.68% | 
CNCCN(C)C(=O)Oc1c(Cl)c(C)nc(C)c1-c1ccc(Oc2ccc(OC(F)(F)F)cc2)cc1 [TCMDC-137384] | 42.19% | 
CNCCCN(C)C(=O)Oc1c(Br)c(C)nc(C)c1-c1ccc(Oc2ccc(OC(F)(F)F)cc2)cc1 [TCMDC-132416] | 117.8% | 
COc1ccc(CC(C)NCC(O)c2cccc(Cl)c2)cc1C (stereo not drawn) [TCMDC-131505] | 13.45% | 
CCc1ccc(CC(C)NCC(O)c2ccccc2)cc1 (stereo not drawn) [TCMDC-131463] | 17.08% | 
CN1CC(c2ccc(Cl)c(Cl)c2)OC1=N (stereo not drawn) [TCMDC-137454] | 1.442% | 
Cc1ccc(CC(C)NCC(O)c2cccc(C#N)c2)cc1 (stereo not drawn) [TCMDC-131451] | 40.18% | 
CCC1(C)CC(CCNCc2ccccc2O)(c2ccc(C)cc2)CCO1 (stereo not drawn) [TCMDC-124003] | 4.575% | 
COCCSc1ccc(CC(C)NCC(O)c2cccc(Cl)c2)cc1 (stereo not drawn) [TCMDC-131513] | 22.33% | 
CCCCCCCCCCS(=O)(=O)N[C@H](COCc1cccc(Oc2ccccc2)c1)COP(=O)(O)OC [TCMDC-131877] | 13.38% | 
CC(C)CCN1C(=O)C(NC(=O)Oc2ccccc2)C(=O)N(CC23CC4CC(CC(C4)C2)C3)c2ccccc21 (stereo not drawn) [TCMDC-137160] | -43.48% | 

SMILES | % Inhibition (48 h, 5 µM; inhibitor) | % Inhibition (48 h, 5 µM, inhibitor)
CCCC(=O)c1c(O)c2ccccc2oc1=O [TCMDC-123881] | 11.83% | 
Cc1ccc(C[C@@H](C)NC[C@H](O)c2cccc(C(F)(F)F)c2)cc1 [TCMDC-131449] | 8.152% | 
[O-]c1n[n+](C2CCCCC2)no1 [TCMDC-138090] | 57.64% | 
CCOC(C(=O)OCCN(C(C)C)C(C)C)(c1ccccc1)c1ccccc1 [TCMDC-131391] | -28.65% | 
COc1ccc(C[C@@H](C)NC[C@H](O)c2cccc(Cl)c2)cc1F [TCMDC-131516] |  | 9.097%
Oc1cc2c(cc1CN1CCN(Cc3ccccc3)CC1)CCC2 [TCMDC-125104] | 73.14% | 
Cc1cccc(N2CCN(Cc3cc(Cl)ccc3O)CC2)c1C [TCMDC-123718] | -35.86% | 
Cc1ccc(C)c(N2CCN(Cc3ccccc3O)CC2)c1 [TCMDC-123518] | 7.065% | 
COc1ccc(O)c(CN2CCN(c3cc(C)ccc3C)CC2)c1 [TCMDC-124056] | 6.084% | 
CCN(CC)CCN1C(=O)C(O)(c2ccccc2Cl)c2c1cc(C(N)=O)cc2C(F)(F)F (stereo not drawn) [TCMDC-133544] | 37.34% | 
COc1ccc(CC(C)NCC(O)c2cccc(Br)c2)cc1 (stereo not drawn) [TCMDC-131496] | 20.1% | 
COc1ccc(C[C@@H](C)NC[C@H](O)c2cccc(Cl)c2)cc1F [TCMDC-131502] |  | 8.677%
CCOC(C(=O)OCC1CCCN(C)C1)(c1ccccc1)c1ccccc1 (stereo not drawn) [TCMDC-131382] | 13.79% | 
CCOC(C(=O)OCC1CCCN1C)(c1ccccc1)c1ccccc1 (stereo not drawn) [TCMDC-131676] | 62.64% | 
COC(C(=O)OCCC1CCCN1C)(c1ccccc1)C1CCCCC1 (stereo not drawn) [TCMDC-131374] | 34.4% | 
CCCCOC(C(=O)OCC1CCCN1C)(c1ccccc1)c1ccccc1 (stereo not drawn) [TCMDC-131730] | -23.33% | 
COC(C(=O)OCCC1CCCN1C)(c1ccccc1)c1ccccc1 (stereo not drawn) [TCMDC-131780] | 73.28% | 
CCOC(C(=O)OCC1CCCN1C(C)C)(c1ccccc1)c1ccccc1 (stereo not drawn) [TCMDC-131750] | -3.502% | 
Cc1ccc(CC(C)NCC(O)c2cccc(Br)c2)cc1 (stereo not drawn) [TCMDC-131444] | 5.106% | 
CCN(CC)CCN1C(=O)C(O)(c2ccccc2Cl)c2c1cc(C#N)cc2C(F)(F)F (stereo not drawn) [TCMDC-132583] | -22.22% | 
CCCCCC(C)C(C)c1cc(OC(N)=O)c2c(c1)OC(C)(C)C=C2c1ccncc1 (stereo not drawn) [TCMDC-131796] | -24.09% | 
O=P(O)(O)Oc1c(Br)cc(Br)cc1-c1cc(Br)cc(Br)c1O [TCMDC-131736] | 1.085% | 
COc1ccccc1CC(C)NCC(O)c1cccc(Cl)c1 (stereo not drawn) [TCMDC-131497] | -23.86% | 
COc1cc(NCCCNC(=O)c2cn(Cc3ccccc3)c3ccccc23)nc2ccccc12 [TCMDC-140140] | 60.42% | 
